Molecules are shown by their SMILES. Compounds without any hit were thinned out: in the full panel of roughly 83,000, 20% have a hit.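 Negative percent growth values reflect cell death: -40 means 40% of the cells present at the start died, and -100 means all died.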 Unmarked numbers belong to inactive results. Active and inactive are the calls of the source. How the source made its calls: active means growth percent below 10; inactive means the rest.

This note sets out measurements from PubChem BioAssay (NCI).

Some test systems named below: NCI-H23 lung; NCI-H226 lung; NCI-H322M lung; HOP-62 NSCLC; NCI-H460 lung; HOP-92 NSCLC; NCI-H522 lung; A549/ATCC NSCLC; 786-0 renal; COLO 205 colon; DU-145 prostate; MALME-3M melanoma; MDA-MB-231 breast; RXF 393 renal; SF-268 CNS; SF-295 CNS; SF-539 CNS; UACC-257 melanoma; M14 melanoma; K-562 leukemia.
Common to all, as to assay: NCI-60 one-dose screen, 48 h (100 = growth as untreated, 0 = no growth, -100 = all killed)
Holding throughout (details): 10 µM unless noted

On to `CCCc1nn2c(CCC(=O)c3nc4ccc([N+](=O)[O-])cc4[nH]3)nnc2s1`, for which the growth in the experiment on NCI-H23 lung is 94.4%; in the experiment with NCI-H226 lung, 102%; in the experiment with NCI-H322M lung it was 97.9%; with HOP-62 NSCLC, 106%; in the experiment with NCI-H460 lung, 104%; in the experiment with HOP-92 NSCLC, 114%. For the same molecule, the growth is 104% in the experiment with NCI-H522 lung; 99.9% in the experiment with A549/ATCC NSCLC; 108% in the experiment with 786-0 renal; 112% in the experiment on COLO 205 colon; 108% with DU-145 prostate; 105% in the experiment with MALME-3M melanoma. The growth is 95.9% in the experiment on MDA-MB-231 breast; 114% in the experiment with RXF 393 renal; 100% in the experiment on SF-268 CNS; 104% with SF-295 CNS; 103% with SF-539 CNS; 113% in the experiment with UACC-257 melanoma. The growth in the experiment on M14 melanoma was 99.6%.

Regarding `CC(=O)N1N=C(CCC(=O)c2nc3ccc([N+](=O)[O-])cc3[nH]2)OC1c1ccc(O)cc1` (configuration not stated), the growth in the experiment on NCI-H23 lung was 93.2%; with NCI-H226 lung it was 101%; in the experiment with NCI-H322M lung it was 99%; in the experiment with HOP-62 NSCLC, 91.2%; in the experiment with NCI-H460 lung, 103%; in the experiment with HOP-92 NSCLC, 118%. The growth with NCI-H522 lung is 51.3%; in the experiment on A549/ATCC NSCLC, 106%; with 786-0 renal, 106%; in the experiment on COLO 205 colon it was 92.3%; with DU-145 prostate it was 108%; in the experiment with MALME-3M melanoma it was 94.4%. In addition, the growth was 102% with MDA-MB-231 breast; 111% in the experiment with RXF 393 renal; 97.7% in the experiment on SF-268 CNS; 96.4% in the experiment on SF-295 CNS; 100% in the experiment with SF-539 CNS; 103% with UACC-257 melanoma. For the same molecule, in the experiment on M14 melanoma, the growth was 103%.

Consider `CC1=C2C(=C[C@@](C)(CO)[C@@H]2OC(=O)N(C)CCN(C)C(=O)OC(C)(C)C)C(=O)[C@](C)(O)C12CC2`, for which the growth in the experiment on NCI-H23 lung is 11.8%; with NCI-H226 lung it was 106%; in the experiment with NCI-H322M lung, 59.7%; with HOP-62 NSCLC, 9.97% (active); in the experiment with NCI-H460 lung, 3.77% (active); with HOP-92 NSCLC, 8.11% (active). In addition, the growth is 57.7% in the experiment with NCI-H522 lung; 10.4% in the experiment with A549/ATCC NSCLC; 65.1% in the experiment with 786-0 renal; 40.1% with COLO 205 colon; 8.82% (active) with DU-145 prostate; 67.3% in the experiment with MALME-3M melanoma. The growth with MDA-MB-231 breast was 48%; with RXF 393 renal it was -57.3% (active); in the experiment on SF-268 CNS, 4.84% (active); in the experiment with SF-295 CNS, 5.06% (active); in the experiment with SF-539 CNS it was 57.9%; in the experiment with UACC-257 melanoma, 100%. For the same molecule, the growth in the experiment on M14 melanoma is 54.8%.

For `Cc1[nH]c2ccc(F)cc2c1CCNC(=O)C1CCN(C(=O)c2ccc(-c3ccccc3)cc2)CC1`, the growth was 45.5% with NCI-H23 lung; 57.3% in the experiment on NCI-H226 lung; 87% in the experiment with NCI-H322M lung; 64.4% in the experiment on HOP-62 NSCLC; 51% with NCI-H460 lung; 70.6% with HOP-92 NSCLC. The growth in the experiment on NCI-H522 lung is 41.6%; in the experiment with A549/ATCC NSCLC, 39.1%; with 786-0 renal it was 63.3%; in the experiment on DU-145 prostate it was 68.8%; in the experiment on K-562 leukemia, 17.3%; in the experiment with MALME-3M melanoma, 63.6%. In addition, the growth was 62.7% with MDA-MB-231 breast; 54.5% in the experiment on RXF 393 renal; 60.4% with SF-268 CNS; 37.6% with SF-295 CNS; 66.8% with SF-539 CNS; 58.1% in the experiment on UACC-257 melanoma. Also, the growth in the experiment with M14 melanoma is 40.8%.

Regarding `Cc1ccc2c(C3C(C#N)=C(N)Oc4cc5ccccc5cc43)cc(=O)oc2c1` (configuration not stated), the growth in the experiment on NCI-H23 lung is 41%; in the experiment with NCI-H226 lung it was 87.8%; in the experiment with NCI-H322M lung, 42.7%; in the experiment on HOP-62 NSCLC, 30.1%; in the experiment with NCI-H460 lung it was 12.5%; in the experiment with HOP-92 NSCLC, 75.7%. Besides, the growth in the experiment on NCI-H522 lung is 7.76% (active); in the experiment with A549/ATCC NSCLC, 25.1%; in the experiment on 786-0 renal, 26.2%; in the experiment on COLO 205 colon, 2.72% (active); in the experiment with DU-145 prostate, 16%; in the experiment with MALME-3M melanoma it was 66.4%. The growth is 50.6% with MDA-MB-231 breast; -11% (active) in the experiment on RXF 393 renal; 54.6% with SF-268 CNS; 9.32% (active) in the experiment with SF-295 CNS; 2.31% (active) with SF-539 CNS; 67.8% in the experiment with UACC-257 melanoma. Besides, the growth in the experiment with M14 melanoma was 0.37% (active).

As to `O=C(Nc1ccccc1Cl)c1c[nH]c(=O)c(-c2ccc(N3CCCOC4(CC4)C3)cc2)c1`, the growth with NCI-H23 lung was 46.9%; in the experiment on NCI-H226 lung it was 50.9%; with NCI-H322M lung it was 78%; with HOP-62 NSCLC it was 69.7%; in the experiment with NCI-H460 lung, 63.8%; in the experiment with HOP-92 NSCLC it was 70.4%. The growth was 53.6% with NCI-H522 lung; 57.8% in the experiment with A549/ATCC NSCLC; 68.2% in the experiment with 786-0 renal; 81.4% in the experiment on COLO 205 colon; 77.6% in the experiment on DU-145 prostate; 70% with MALME-3M melanoma. The growth was 77.7% with MDA-MB-231 breast; 81.2% with RXF 393 renal; 69.8% in the experiment with SF-268 CNS; 55.3% in the experiment with SF-295 CNS; 76% with SF-539 CNS; 38% with UACC-257 melanoma. Moreover, the growth with M14 melanoma was 74.9%.

With `O=S(=O)(CCN1CCOCC1)Nc1cncc(-c2ccc3ncnc(Nc4ccc(F)c(Cl)c4)c3c2)c1`, the growth in the experiment on NCI-H23 lung was 74.8%; with NCI-H226 lung it was 84.8%; in the experiment with NCI-H322M lung, 33.8%; with HOP-62 NSCLC it was 40%; with NCI-H460 lung, 98.6%; with HOP-92 NSCLC, 13%. Besides, the growth in the experiment with NCI-H522 lung is 54.8%; with A549/ATCC NSCLC, 77.2%; in the experiment with 786-0 renal it was 58.9%; with DU-145 prostate it was 65.3%; in the experiment with K-562 leukemia, 96.5%; in the experiment on MALME-3M melanoma, 57.7%. Also, the growth in the experiment with MDA-MB-231 breast is 67.9%; in the experiment with RXF 393 renal, 84.6%; in the experiment on SF-268 CNS, 63.5%; with SF-295 CNS, 82.1%; with SF-539 CNS, 75.1%; in the experiment with UACC-257 melanoma it was 87.6%. Also, the growth in the experiment on M14 melanoma was 73.3%.

For `COc1ccccc1S(=O)(=O)Nc1ccc2c3c(cc(-c4cnn(C)c4)nc13)C(=O)N2C`, the growth is 46.6% in the experiment with NCI-H23 lung; 61.9% with NCI-H226 lung; 47.4% in the experiment with NCI-H322M lung; 33.3% in the experiment with HOP-62 NSCLC; 46.9% in the experiment on NCI-H460 lung; 27.4% in the experiment on HOP-92 NSCLC. Also, the growth is 36% in the experiment with NCI-H522 lung; 38.6% in the experiment on A549/ATCC NSCLC; 43.8% with 786-0 renal; 15.8% with COLO 205 colon; 64.2% with DU-145 prostate; 51.2% with MALME-3M melanoma. Also, the growth is 40.7% in the experiment with MDA-MB-231 breast; 40.2% in the experiment with RXF 393 renal; 59.8% in the experiment with SF-268 CNS; 35.1% in the experiment with SF-295 CNS; 34.6% in the experiment with SF-539 CNS; 44.8% in the experiment on UACC-257 melanoma. Besides, the growth in the experiment with M14 melanoma was 42.6%.
